Here are results for nine compounds from PubChem BioAssay.

Activity calls are given as the source filed them.

Assay [1] is described as follows: E. coli DRC41 culture turbidity changes, primary screen, E. coli filamentation inducer project, strain DRC41, OD650, 48 h (AID 1152).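 Note: E. coli MC1000 strain DRC41 lacking acrAB efflux pump and sulA.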 Particulars: E. coli DRC41 (acrAB sulA), higher = more signal, called active from +8 up or from −8 down.
Assay [2] can be described thus: small-molecule binders of probe aLefty1, primary screen, biochemical, small-molecule microarray, 635/667 nm fluorescence (AID 1153).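 Note: score merges spot fluorescence with signal-to-noise ratio from the scanned slide images.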 Conditions: higher = more signal.
Assay [3] in a line: PSAC antagonists in infected red cells, primary screen, cell-based, P. falciparum Indochina, OD700, 1 h (AID 1154). Particulars: P. falciparum Indochina infected RBC osmotic lysis, higher = more signal, called active from +8 up or from −8 down.
A short description of assay [4]: PSAC antagonists in infected red cells, primary screen, cell-based, P. falciparum Indochina, OD700, 2 h (AID 1155).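 Note: lysis reports solute entry through the parasite surface anion channel PSAC; channel blockers reduce lysis of infected cells.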 Particulars: P. falciparum Indochina infected erythrocytes, osmotic lysis OD700; higher = more signal, called active from +8 up or from −8 down.
The nature of assay [5]: osmotic lysis modulators in infected erythrocytes, primary screen, PSAC antagonist project, cell-based, P. falciparum Indochina, OD700, 3 h (AID 1156). Particulars: higher = more signal, called active from +8 up or from −8 down.
A short description of assay [6]: PSAC antagonists in infected red cells, primary screen, cell-based, P. falciparum Indochina, OD700, 18 h (AID 1157). Particulars: P. falciparum Indochina infected erythrocytes, osmotic lysis OD700, 18 h; higher = more signal, called active from +8 up or from −8 down.
Assay [7] can be described thus: modulators of S6 phosphorylation in cells, primary screen, cell-based, A549, cytoblot, luminescence, serum-stimulated (AID 1158).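 Note: serum-stimulated A549 lung adenocarcinoma cells; signal is phosphorylated S6 detected by cytoblot immunostaining with HRP secondary.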 Particulars: A549 phospho-S6 cytoblot, 5 h, higher = more signal.
In assay [8] the target is NADPH oxidase 2 (Homo sapiens) (UniProt P04839). Nature of the assay: NOX2-dependent H2O2 signal modulators, primary screen, NOX inhibitor project, cell-based, HEK293-NOX2, PMA-stimulated, Amplex Red fluorescence (AID 1159). Note: test concentration not given here. Particulars: 45 min, higher = more signal, called active from +8 up or from −8 down.
Assay [9] deals with NADPH oxidase 4 (Homo sapiens) (UniProt Q9NPH5). Nature of the assay: NOX4-dependent H2O2 signal modulators, primary screen, NOX inhibitor project, cell-based, HEK293-NOX4, tetracycline-induced, Amplex Red fluorescence (AID 1160). Conditions: 45 min, higher = more signal, called active from +8 up or from −8 down.
The target in assay [10] is NADPH oxidase 5 (Homo sapiens) (UniProt Q96PH1). Kind of assay: NOX5-dependent H2O2 signal modulators, primary screen, NOX inhibitor project, cell-based, HEK293-NOX5, Amplex Red fluorescence (AID 1161). Conditions: HEK293-NOX5, ionomycin, 45 min, higher = more signal.
Assay [11] in a line: A549 cell viability effects, profiling panel, calcein-AM fluorescence, 48 h, basal (AID 1162). Note: test concentration not given here. Conditions: higher = more signal.
Assay [12] can be described thus: adipocyte viability effects, profiling panel, cell-based, 3T3-L1 adipocytes, calcein-AM fluorescence, 48 h, basal (AID 1163). Note: test concentration not given here. Conditions: 3T3-L1 adipocytes viability, higher = more signal.
Assay [13] is described as follows: HepG2 cell viability effects, profiling panel, calcein-AM fluorescence, 48 h, basal (AID 1164). Note: test concentration not given here. Particulars: higher = more signal.
The nature of assay [14]: MM1S cell viability effects, profiling panel, calcein-AM fluorescence, 48 h, basal (AID 1165).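 Note: viability of MM1S multiple myeloma cells under basal unstimulated conditions; test concentration not given here.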 Particulars: higher = more signal.
Assay [15] can be described thus: basal RPMI8226 viability, no added stimulus, profiling panel, cell-based, calcein-AM fluorescence, 48 h, PK04 Diversity Set (AID 1166).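 Note: cells grown under basal conditions without added stimulus; test concentration not given here.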 Conditions: RPMI8226 myeloma viability, higher = more signal.
Assay [16] in a line: basal HepG2 mitochondrial membrane potential changes, profiling panel, cell-based, JC-1 fluorescence, 24 h, 100 nL compound (AID 1167). Note: test concentration not given here. Conditions: higher = more signal.
A short description of assay [17]: basal 3T3-L1 adipocyte mitochondrial potential changes, profiling panel, cell-based, JC-1 fluorescence, 3T3-L1 adipocytes, 24 h, 100 nL compound (AID 1168). Note: test concentration not given here. Conditions: JC-1 mitochondrial fluorescence, higher = more signal, called active from +8 up or from −8 down.
Assay [18] in a line: basal RPMI8226 mitochondrial membrane potential changes, profiling panel, cell-based, JC-1 fluorescence, 24 h, 100 nL compound (AID 1169). Note: test concentration not given here. Particulars: RPMI8226 myeloma, JC-1 mitochondrial potential fluorescence, higher = more signal.
Assay [19] is described as follows: basal MM1S mitochondrial membrane potential changes, profiling panel, cell-based, JC-1 fluorescence, 24 h, 100 nL compound (AID 1170). Note: test concentration not given here. Particulars: higher = more signal.
The nature of assay [20]: A549 lung cancer cell viability effects, profiling panel, resazurin fluorescence, 24 h, PK04 Diversity Set (AID 1171). Note: test concentration not given here. Conditions: higher = more signal, called active from +8 up or from −8 down.

NADPH oxidase 4 (Homo sapiens), sequence (Q9NPH5 whole entry, looked up): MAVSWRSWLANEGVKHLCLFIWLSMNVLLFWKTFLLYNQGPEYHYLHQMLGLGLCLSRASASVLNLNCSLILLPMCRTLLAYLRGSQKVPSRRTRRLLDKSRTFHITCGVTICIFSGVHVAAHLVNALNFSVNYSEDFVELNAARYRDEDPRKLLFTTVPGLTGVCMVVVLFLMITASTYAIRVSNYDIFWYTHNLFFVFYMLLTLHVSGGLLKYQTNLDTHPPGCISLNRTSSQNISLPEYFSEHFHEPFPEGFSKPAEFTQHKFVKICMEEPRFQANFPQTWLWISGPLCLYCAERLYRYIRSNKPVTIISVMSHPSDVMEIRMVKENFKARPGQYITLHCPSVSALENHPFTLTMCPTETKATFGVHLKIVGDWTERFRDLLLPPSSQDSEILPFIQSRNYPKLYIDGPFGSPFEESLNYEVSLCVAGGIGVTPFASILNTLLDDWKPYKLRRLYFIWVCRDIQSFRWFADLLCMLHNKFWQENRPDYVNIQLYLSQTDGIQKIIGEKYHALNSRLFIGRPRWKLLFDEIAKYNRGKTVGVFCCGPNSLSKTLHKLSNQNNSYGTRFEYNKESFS
NADPH oxidase 5 (Homo sapiens), sequence (Q96PH1 whole entry, looked up): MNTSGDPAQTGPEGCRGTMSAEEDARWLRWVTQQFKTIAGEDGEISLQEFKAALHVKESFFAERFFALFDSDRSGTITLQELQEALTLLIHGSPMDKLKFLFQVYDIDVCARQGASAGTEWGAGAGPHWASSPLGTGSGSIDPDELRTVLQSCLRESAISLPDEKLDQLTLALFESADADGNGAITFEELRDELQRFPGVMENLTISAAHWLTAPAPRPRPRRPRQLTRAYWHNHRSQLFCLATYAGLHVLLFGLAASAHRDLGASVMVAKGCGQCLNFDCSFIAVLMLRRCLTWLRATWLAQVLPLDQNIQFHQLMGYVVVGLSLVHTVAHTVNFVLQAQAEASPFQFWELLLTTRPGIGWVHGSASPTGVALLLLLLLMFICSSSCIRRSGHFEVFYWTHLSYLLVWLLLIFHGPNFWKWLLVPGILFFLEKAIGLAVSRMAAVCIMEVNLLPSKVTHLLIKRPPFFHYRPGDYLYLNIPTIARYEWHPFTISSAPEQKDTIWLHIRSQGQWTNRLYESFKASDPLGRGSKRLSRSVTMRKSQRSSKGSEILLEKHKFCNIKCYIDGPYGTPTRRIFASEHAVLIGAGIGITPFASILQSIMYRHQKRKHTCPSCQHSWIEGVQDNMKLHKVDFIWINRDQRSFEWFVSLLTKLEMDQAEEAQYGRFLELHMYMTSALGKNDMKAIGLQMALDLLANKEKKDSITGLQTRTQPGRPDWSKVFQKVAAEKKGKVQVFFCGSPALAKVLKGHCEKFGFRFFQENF
NADPH oxidase 2 (Homo sapiens), sequence (P04839 whole entry, looked up): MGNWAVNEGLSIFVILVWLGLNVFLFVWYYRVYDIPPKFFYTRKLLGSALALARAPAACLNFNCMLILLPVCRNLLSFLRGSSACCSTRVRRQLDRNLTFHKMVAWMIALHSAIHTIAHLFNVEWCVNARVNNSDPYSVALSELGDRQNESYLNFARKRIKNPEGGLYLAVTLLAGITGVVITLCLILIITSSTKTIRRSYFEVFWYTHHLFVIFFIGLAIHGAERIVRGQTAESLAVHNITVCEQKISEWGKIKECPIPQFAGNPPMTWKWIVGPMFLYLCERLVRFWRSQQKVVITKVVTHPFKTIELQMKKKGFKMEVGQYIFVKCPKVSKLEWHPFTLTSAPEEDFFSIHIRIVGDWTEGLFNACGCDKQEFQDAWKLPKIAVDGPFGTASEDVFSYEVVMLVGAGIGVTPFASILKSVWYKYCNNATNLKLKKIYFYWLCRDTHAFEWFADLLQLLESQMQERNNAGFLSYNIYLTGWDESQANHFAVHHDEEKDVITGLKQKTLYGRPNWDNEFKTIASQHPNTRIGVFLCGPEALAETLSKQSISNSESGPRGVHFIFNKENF

With `CC(C)C[C@@H]1NC(=O)[C@@]23C(=O)N[C@@H](Cc4ccccc4)C2[C@H](C)[C@@]2(C)O[C@H]2C3/C=C/C/C=C\CNC(=O)CNC1=O` (stereo not given in full), the z-score in [1] is -0.815 (inactive); in [3], 0.917 (inactive); in assay [4] it was 0.0107 (inactive); in [5], -0.023 (inactive); in assay [6] it was 0.329 (inactive); in assay [7], 0.208. For the same compound, the z-score in [8] was 1.82 (inactive); in [9], 1.2 (inactive); in [10], -0.441; in assay [11], 0.201; in [12], 0.97; in assay [13], -0.47. Further, the z-score in assay [14] is -0.288; in assay [15], -0.174; in [16], -0.572; in [17], -0.159 (inactive); in [18] it was 0.149; in [19], 0.694. For the same compound, the z-score in assay [20] is -0.624 (inactive). Also, the composite z-score in [2] is -0.0832.
Turning to `COC(=O)C[C@H]1O[C@@]2(C[C@@H]1[Si](C)(C)C)C(=O)N(C)c1ccccc12`, the z-score in assay [1] is 3.12 (inactive); in assay [3], -1.14 (inactive); in assay [4], -0.694 (inactive); in [5] it was -1.23 (inactive); in assay [6] it was -1.92 (inactive); in assay [7], 0.953. Moreover, the z-score in [8] was -0.465 (inactive); in assay [9], 0.764 (inactive); in assay [10], 1.21; in [11], 0.904; in assay [12], 0.69; in [13], 0.606. The z-score was 0.561 in [14]; -0.356 in assay [15]; 1.23 in assay [16]; 0.63 (inactive) in assay [17]; -1.09 in [18]; 0.965 in [19]. In addition, the z-score in [20] is 0.543 (inactive). The compound further came in with a composite z-score in assay [2] of 0.14.
With `C=CC[C@@]12N=C(c3ccc(OCCCO)cc3)O[C@@H]1c1ccccc1N(CCC)C2=O`, the z-score in assay [1] was 1.39 (inactive); in assay [3], 35.3 (active); in [4] it was 36.6 (active); in [5], 1.75 (inactive); in assay [6] it was 6.24 (inactive); in assay [7], 0.697. Also, the z-score in assay [8] is -3.4 (inactive); in assay [9] it was -0.215 (inactive); in [10], -1.75; in assay [11], -0.604; in [12], 0.96; in assay [13], -1.16. For the same compound, the z-score is -1.79 in [14]; -3.66 in [15]; 1.07 in assay [16]; 2.64 (inactive) in assay [17]; -1.22 in assay [18]; -0.994 in assay [19]. Also, the z-score in [20] was 0.0626 (inactive). The compound further registered a composite z-score in [2] of 0.568.
Regarding `C=CCNC(=O)[C@H]1[C@@H]2C(=O)O[C@@H](c3ccccc3)[C@@H](c3ccccc3)N2[C@@H](c2ccccc2OCCO)[C@]12C(=O)N(C(=O)OCCOC)c1ccc(C#Cc3ccc(OC)cc3)cc12`, the z-score was 0.296 (inactive) in assay [1]; 2.46 (inactive) in assay [3]; 1.98 (inactive) in [4]; 0.0435 (inactive) in assay [5]; 1.25 (inactive) in assay [6]; 0.638 in [7]. Also, the z-score in assay [8] is 1.74 (inactive); in assay [9], 0.404 (inactive); in assay [10], 0.673; in [11], 0.005; in assay [12], -0.182; in assay [13] it was 0.0823. In addition, the z-score in [14] is -1.05; in [15], -1.15; in assay [16], 0.421; in assay [17] it was 3.69 (inactive); in [18], -0.981; in assay [19], -1.13. Also, in assay [20], the z-score is -0.958 (inactive). This compound had a composite z-score in assay [2] of 0.0114.
As for `COc1ccc([Si](C)(C)[C@@H]2[C@@H](CC(=O)N3CCC[C@H]3CO)O[C@]3(C(=O)N(Cc4cccc(N5CCCCC5=O)c4)c4ccccc43)[C@H]2C)cc1`, the z-score is 0.422 (inactive) in [1]; 3.85 (inactive) in [3]; 1.23 (inactive) in assay [4]; -1.02 (inactive) in [5]; 0.278 (inactive) in assay [6]; 0.067 in assay [7]. Besides, the z-score was 2.88 (inactive) in assay [8]; 1.64 (inactive) in assay [9]; 4.73 in assay [10]; -0.158 in assay [11]; 0.403 in [12]; -1.35 in assay [13]. Further, the z-score in [14] is -2.81; in assay [15], -4.25; in [16] it was -2.13; in assay [17], -0.191 (inactive); in assay [18] it was -1.12; in assay [19], -1.47. In addition, in [20], the z-score is -1.6 (inactive). The same compound came in with a composite z-score in assay [2] of 0.0046.
`Cc1ccc(C(C)CC(O)C2C=CC3C(=O)N(C)C(=O)C3N2Nc2ccccc2)o1` (stereo not given): the z-score in [1] is -2.23 (inactive); in [3] it was 2.46 (inactive); in assay [4] it was 0.962 (inactive); in assay [5], 0.684 (inactive); in assay [6], 1.17 (inactive); in assay [7], -1.4. Besides, the z-score in assay [8] is -1.73 (inactive); in [9], -4.75 (inactive); in [10], -3.53; in assay [11], -0.428; in assay [12] it was -1.01; in assay [13] it was 0.345. For the same compound, the z-score was -0.144 in [14]; 0.0166 in assay [15]; -1.35 in assay [16]; -0.592 (inactive) in [17]; 0.347 in assay [18]; -0.249 in assay [19]. In addition, the z-score in [20] was -0.18 (inactive). Moreover, the composite z-score in assay [2] was 0.356.
Take `C#CCN1[C@@H](Cc2ccccc2)C(=O)O[C@H](Cc2ccccc2)[C@@H]1/C=C/C1CC1`: the z-score in [1] is 0.827 (inactive); in [3], -0.396 (inactive); in assay [4], 0.317 (inactive); in assay [5], -0.199 (inactive); in assay [6], -0.48 (inactive); in assay [7] it was -0.328. Further, the z-score is -0.279 (inactive) in [8]; -0.284 (inactive) in assay [9]; -2.19 in [10]; -0.589 in [11]; -0.488 in assay [12]; 0.196 in assay [13]. Also, the z-score was -2 in assay [14]; -2.16 in assay [15]; 2.46 in assay [16]; -0.693 (inactive) in assay [17]; -0.812 in assay [18]; 0.4 in [19]. In [20], the z-score is 3.08 (inactive). In [2], the composite z-score is -0.103.
Regarding `COC(=O)C1(Cc2ccccc2)C=C2C(=C(C)C(=O)C2C)CN1` (stereo not given), the z-score was -0.492 (inactive) in assay [1]; 0.756 (inactive) in assay [3]; -0.425 (inactive) in assay [4]; -0.662 (inactive) in assay [5]; -1.2 (inactive) in assay [6]; 2.47 in assay [7]. The z-score is 0.436 (inactive) in [8]; -0.568 (inactive) in [9]; -4 in [10]; -0.865 in assay [11]; 0.45 in assay [12]; 0.159 in assay [13]. The z-score is 0.232 in assay [14]; 0.213 in [15]; -0.237 in assay [16]; -0.046 (inactive) in [17]; 0.151 in [18]; -0.762 in assay [19]. In addition, the z-score in [20] is -1.21 (inactive). The composite z-score in assay [2] turned out to be 0.695.
As for `COc1ccc([Si](C)(C)[C@H]2[C@H](CC(=O)N3Cc4ccccc4C[C@H]3CO)O[C@@]3(C(=O)N(c4ccccc4)c4ccccc43)[C@@H]2C)cc1`, the z-score is 0.968 (inactive) in assay [1]; 11.9 (active) in [3]; 2.16 (inactive) in assay [4]; 1.24 (inactive) in [5]; 1.09 (inactive) in [6]; 1.35 in assay [7]. Besides, the z-score in assay [8] was -1.56 (inactive); in [9], -0.499 (inactive); in [10] it was -2.51; in [11] it was -0.782; in assay [12], 0.898; in assay [13] it was -0.755. Moreover, the z-score is -2.67 in assay [14]; -4.49 in [15]; 0.959 in assay [16]; -0.652 (inactive) in assay [17]; -1.1 in assay [18]; -0.81 in assay [19]. Further, the z-score in assay [20] is 0.698 (inactive). Besides, the composite z-score in assay [2] is 0.701.
